The nature of test [1]: qHTS assay to identify small molecule antagonists of the glucocorticoid receptor (GR) signaling pathway - cell viability counter screen (AID 720693). Further: nearly all actives have a fitted effect of over 55% in size. Further: potency means the concentration at half of the fitted maximal effect. On the technique in general: Quantitative high-throughput screening tests each substance at several concentrations.
The nature of test [2]: qHTS assay for identifying genotoxic compounds that show differential cytotoxicity against isogenic chicken DT40 cell lines with known DNA damage response pathways - wild type cell line (AID 743012). Further: nearly all actives have a fitted effect of over 60% in size. Further: potency means the concentration at half of the fitted maximal effect. The essentials:
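Quantitative HTS on parental DT40 cells: 40 h compound treatment at 37 C/5% CO2, with viability then determined by CellTiter-Glo luminescence. Values serve as the DNA repair-proficient reference for differential cytotoxicity.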

Test [3] is described as follows: qHTS assay for identifying genotoxic compounds that show differential cytotoxicity against isogenic chicken DT40 cell lines with known DNA damage response pathways - Rev3 mutant cell line (AID 743014). Further: nearly all actives have a fitted effect of over 55% in size. Further: potency means the concentration at half of the fitted maximal effect.
The nature of test [4]: qHTS assay for identifying genotoxic compounds that show differential cytotoxicity against isogenic chicken DT40 cell lines with known DNA damage response pathways - Rad54/Ku70 mutant cell line (AID 743015). Further: nearly all actives have a fitted effect of over 60% in size. Further: potency means the concentration at half of the fitted maximal effect.
Test [5] can be described thus: qHTS assay to identify small molecule antagonists of the androgen receptor (AR) signaling pathway - cell viability counter screen (AID 743033; further: nearly all actives have a fitted effect of over 45% in size; further: potency means the concentration at half of the fitted maximal effect).
The nature of test [6]: qHTS assay to identify small molecule antagonists of the androgen receptor (AR) signaling pathway using the MDA cell line - cell viability counter screen (AID 743041; further: nearly all actives have a fitted effect of over 45% in size; further: potency means the concentration at half of the fitted maximal effect). The essentials: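 Viability counter screen run alongside the AR antagonist reporter: cells seeded 5 h before compound, R1881 added, 16 h incubation at 37C without CO2, fluorescent CellTiter-Fluor signal quantified.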

The target of test [7] is Androgen receptor (Homo sapiens) (UniProt P10275). The test is described as follows: qHTS assay to identify small molecule agonists of the androgen receptor (AR) signaling pathway (AID 743036; active means well fitted activation curve with a large enough effect in the signal ratio in the repeat runs, with a control signal flat, not every such curve was filed as active; the % refers to the signal ratio). The essentials:
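Reporter line: GeneBLAzer AR-UAS-bla-GripTite (HEK293). Steps: plate cells, 4 h rest, add compounds, 16 h at 37C, add LiveBLAzer B/G substrate, 2 h at RT, read fluorescence.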

Test [8] has the same target. Put plainly: qHTS assay to identify small molecule agonists of the androgen receptor (AR) signaling pathway using the MDA cell line (AID 743040; further: nearly all actives have a fitted effect of over 20% in size). Particulars: MDA-kb2 AR-luc cells, MMTV luciferase, 16 h; activity change: at 70.3 µM (top of the series), stronger effect = higher value. In outline:
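Luminescence from ONE-Glo, read after 30 min at room temperature, reflects MMTV-driven luciferase in MDA-kb2 cells (AR- and GR-responsive). Treatment lasted 16 h at 37C, 0% CO2.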

For test [9] the target is unchanged. Put plainly: qHTS assay to identify small molecule antagonists of the androgen receptor (AR) signaling pathway using the MDA cell line (AID 743042; further: nearly all actives have a fitted effect of over 55% in size). The essentials:
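MDA-kb2 cells (human breast carcinoma, stably carrying an MMTV-luciferase reporter responsive to AR and GR) were plated at 3,000 cells/well and preincubated 5 hr at 37C, then given compound plus R1881 agonist for 16 h. ONE-Glo luminescence was read.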

Several values for one entry are separate records, joined by “and”; a condition that tells them apart may be missing. Equal entries are not always repeated. Records with an inconclusive call do not appear. A structure can be active in one record and inactive in another. Activity calls are given as the source filed them. Unless noted, the call rests on the fitted dose curve; in most records, active means well fitted curve in the direction sought with a large enough effect in the repeat runs; inconclusive means weak or mixed curves; inactive means no such curve, though single readings can be large; an effect the other way counts as inactive or inconclusive.

Results on 31 compounds are retold here after PubChem BioAssay (Tox21).

Sequence of Androgen receptor (Homo sapiens) (P10275 whole entry, looked up): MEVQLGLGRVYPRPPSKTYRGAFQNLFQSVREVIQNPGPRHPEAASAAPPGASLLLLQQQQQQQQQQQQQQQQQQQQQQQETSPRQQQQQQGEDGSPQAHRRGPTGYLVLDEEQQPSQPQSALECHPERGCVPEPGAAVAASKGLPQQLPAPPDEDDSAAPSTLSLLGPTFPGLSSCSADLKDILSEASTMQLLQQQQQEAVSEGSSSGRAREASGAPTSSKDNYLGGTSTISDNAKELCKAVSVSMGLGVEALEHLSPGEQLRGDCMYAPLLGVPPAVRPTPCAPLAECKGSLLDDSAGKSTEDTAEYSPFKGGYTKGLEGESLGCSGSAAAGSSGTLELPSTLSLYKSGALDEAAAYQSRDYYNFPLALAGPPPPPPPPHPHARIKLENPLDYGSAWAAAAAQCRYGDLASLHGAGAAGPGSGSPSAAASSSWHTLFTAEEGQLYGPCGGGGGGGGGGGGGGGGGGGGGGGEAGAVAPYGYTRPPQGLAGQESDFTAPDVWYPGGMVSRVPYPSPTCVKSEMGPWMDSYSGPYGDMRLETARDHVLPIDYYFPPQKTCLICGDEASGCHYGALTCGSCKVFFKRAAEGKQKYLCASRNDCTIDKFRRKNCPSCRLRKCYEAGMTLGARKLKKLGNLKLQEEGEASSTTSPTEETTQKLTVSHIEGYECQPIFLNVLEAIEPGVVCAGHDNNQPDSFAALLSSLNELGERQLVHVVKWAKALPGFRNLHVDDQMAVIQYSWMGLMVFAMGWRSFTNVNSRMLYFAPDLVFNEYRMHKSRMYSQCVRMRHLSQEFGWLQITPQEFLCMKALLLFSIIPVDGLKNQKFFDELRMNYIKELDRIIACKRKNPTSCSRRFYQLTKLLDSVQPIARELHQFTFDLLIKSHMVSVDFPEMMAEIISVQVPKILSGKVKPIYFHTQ

`COc1cc(CC(C)N)c(OC)cc1Br` (stereo not given): the Potency entry in test [1], in test [5] and in [6] was “inactive” in each case. Moreover, the Potency was 11.2 µM (active) and 29.8 µM (active) in [2]; 15.9 µM (active) in test [3]; 15.9 µM (active) in [4].

Turning to `c1ccc2sc(SNC3CCCCC3)nc2c1`, the Potency entry in [1], in test [5] and in test [6] was “inactive” in each case. The Potency result was “inactive and 61.1 µM (active)” in [2]; “inactive and 61.1 µM (active)” in test [3]; “inactive and 54.5 µM (active)” in [4].

As for `NP(N)(=O)NC(=O)c1ccc(F)cc1`, the Potency entry in test [1], in test [2], in [3], in test [4], in [5] and in [7] was “inactive” each time. Moreover, the Potency result in test [8] and in [9] was “inactive” each time.

Consider `CCC1(CC)C(=O)NC(=O)NC1=O`, for which the Potency entry in test [1], in [2], in test [3], in [4], in test [5] and in test [6] was “inactive” throughout.

With `CC(C)(c1ccccc1)c1cc(-n2nc3ccccc3n2)c(O)c(C(C)(C)c2ccccc2)c1`, the Potency entry in test [1], in test [2], in [3], in test [4], in test [5] and in [6] was “inactive” each time.

For `CCCCCCCCn1sccc1=O`, the Potency entry in [1] was “inactive”. Moreover, the Potency in test [2] is 4.87 µM (active) and 454 nM (active); in [3], 2.17 µM (active) and 719 nM (active); in test [4], 3.07 µM (active) and 1.02 µM (active); in test [5], 4.37 µM (active) and 20.4 µM (active); in [6], 36 µM (active).

Consider `O=C(O)C(O)C(O)C(=O)O` (stereo not given), for which the Potency result in [1], in test [2], in test [3], in test [4], in test [5] and in test [6] was “inactive” each time.

As for `Cc1ncc(C[n+]2csc(CCO)c2C)c(N)n1`, the Potency result in test [1], in test [2], in test [3], in [4], in test [5] and in test [6] was “inactive” in each case.

Turning to `O=C=NC1CCCCC1`, the Potency result in test [1], in [2], in [3], in [4], in [5] and in [6] was “inactive” throughout.

Take `CCCBr`: the Potency entry in test [1], in test [2], in [3], in test [4], in test [5] and in test [6] was “inactive” in each case.

As for `CCCC(C)(COC(N)=O)COC(=O)NC(C)C` (stereo not given), the Potency result in test [1], in test [2], in [3], in [4], in test [5] and in test [6] was “inactive” in each case.

For `NC(=O)CF`, the Potency entry in test [1], in test [2], in [3], in test [4], in [5] and in test [6] was “inactive” throughout.

`C=CCN1C[C@H](C)N([C@H](c2ccc(C(=O)N(CC)CC)cc2)c2cccc(OC)c2)C[C@H]1C`: the Potency result in [1], in test [5] and in [6] was “inactive” each time. The Potency in test [2] was 8.41 µM (active); in [3] it was 13.3 µM (active); in test [4] it was 18.8 µM (active).

Regarding `O=C(Cc1ccccc1)c1ccccc1`, the Potency result in [1], in test [2], in test [3], in [4], in test [5] and in test [6] was “inactive” each time.

As to `C[Si](Cn1cncn1)(c1ccc(F)cc1)c1ccc(F)cc1`, the Potency result in test [1] and in test [6] was “inactive” in each case. For the same compound, the Potency is 12.6 µM (active) and 10.9 µM (active) in test [2]; 3.98 µM (active) and 4.86 µM (active) in test [3]; 8.92 µM (active) and 9.69 µM (active) in test [4]; 14.3 µM (active) in test [5].

In the case of `CN(C)c1ccc(N=O)cc1`, the Potency in test [1] is 39 µM (active) and 43.6 µM (active); in test [2] it was 1.73 µM (active) and 1.93 µM (active); in test [3], 546 nM (active) and 1.93 µM (active); in test [4], 1.37 µM (active) and 1.72 µM (active); in [5], 12.3 µM (active) and 43.6 µM (active); in [6] it was 54.6 µM (active) and 27.3 µM (active).

As for `CC(O)CN1CCN(CC(=O)[O-])CCN(CC(=O)[O-])CCN(CC(=O)[O-])CC1.[Gd+3]` (stereo not given), the Potency entry in test [1], in test [2], in test [3], in test [4], in test [5] and in test [6] was “inactive” each time.

Consider `CC(Oc1cc(Cl)c(Cl)cc1Cl)C(=O)O` (stereo not given), for which the Potency entry in [1], in test [2], in [3], in [4], in test [5] and in [6] was “inactive” in each case.

As to `N#CC1(N=NC2(C#N)CCCCC2)CCCCC1`, the Potency result in [1], in test [2], in test [3], in test [4], in [5] and in [6] was “inactive” throughout.

Take `CCCCC(CC)COC(=O)c1c(Br)c(Br)c(Br)c(Br)c1C(=O)OCC(CC)CCCC` (stereo not given): the Potency result in test [1], in [2], in test [3], in test [4], in test [5] and in [6] was “inactive” each time.

In the case of `O=[N+]([O-])O[C@H]1CO[C@H]2[C@@H]1OC[C@H]2O[N+](=O)[O-]`, the Potency entry in test [1], in [2], in test [3], in test [4] and in [6] was “inactive” throughout.

Take `CCN(C(C)=O)c1cccc(-c2ccnc3c(C#N)cnn23)c1`: the Potency result in [1], in [2], in test [3] and in [5] was “inactive” throughout.

With `O=C([O-])c1ccccn1.O=C([O-])c1ccccn1.O=C([O-])c1ccccn1.[Cr+3]`, the Potency result in [1], in test [2], in test [3], in test [4] and in test [6] was “inactive” throughout.

Turning to `C=CC(=O)NC(C)(C)CC(C)=O`, the Potency entry in [1], in test [2] and in test [5] was “inactive” each time. The Potency in test [3] was 54.5 µM (active).

`CCOP(=O)(O)C(N)=O`: the Potency entry in [1], in [2], in test [3], in test [4] and in test [6] was “inactive” throughout.

On to `CCOC(=O)c1cn2nc(OP(=S)(OCC)OCC)cc2nc1C`, for which the Potency entry in test [1] and in test [6] was “inactive” throughout. The values for the Potency in test [2], in test [3] and in test [4] were 27.3 µM (active), 48.6 µM (active) and 38.6 µM (active), respectively.

Turning to `CCC[N+](CCC)(CCC)CCC`, the Potency result in test [1], in test [2], in test [3], in test [4] and in test [6] was “inactive” in each case.

For `Nc1ccccc1C(=O)OCCc1ccccc1`, the Potency entry in test [1], in [2], in test [3], in [4] and in test [6] was “inactive” throughout.

As to `CCCCCl`, the Potency result in test [1], in [2], in [3], in test [4] and in test [6] was “inactive” each time.

On to `CC(C)[C@@H](C(=O)O[C@@H](C#N)c1cccc(Oc2ccccc2)c1)c1ccc(Cl)cc1`, for which the Potency result in test [1], in test [2] and in [6] was “inactive” throughout. Besides, the Potency entry in test [3] was “inactive and 54.5 µM (active)”; in test [4] it was 30.6 µM (active).

For the compound `OCCSSCCO`, the Potency result in test [1], in test [2], in [3], in test [4] and in test [6] was “inactive” throughout.
